Compound activity (PubChem BioAssay)
EPAC2 ag: activates human EPAC2 exchange factor; Potency, µM (series often up to 154 µM), inactives show top-dose activation, usual class: activators; 360,000 tested, 0.079% active; Q8WZA2; EPAC2 activation, biochemical qHTS; response scale: 100% = 6.5 mM cAMP response; note: nearly all actives have a fitted effect of over 50% in size
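Each well held 100 nM EPAC2, 250 nM RAP1B-BODIPY-GDP and 50 uM GDP. Fluorescence, read at 5-min intervals to 30 min, was referenced to a 6.5 mM cAMP positive control.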
EPAC1 ag: EPAC1 (human) agonism | O95398 | EPAC1 agonist qHTS, biochemical assay; response scale: 100% = response to 6.5 mM cAMP | Potency, µM (titrated, usually from 154 µM), inactives show at the top dose activation, most hits filed as activators | 360,000 tested, 0.073% active | AID 720707; note: nearly all actives have a fitted effect of over 60% in size
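Normalized to 6.5 mM cAMP, activity reflects EPAC1-catalysed release of BODIPY-GDP from Rap1B, followed kinetically over 30 min at 480 nm excitation, 540 nm emission. Reaction contained 100 nM EPAC1, 250 nM Rap1B-BODIPY-GDP, 50 uM GDP.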
EPAC2 antag: antagonists of human EPAC2; Potency, µM (series often up to 114 µM), for inactives: at the top dose activity, negative = inhibition, hits mostly inhibitors; Q8WZA2; EPAC2 GEF exchange of Rap1B-BODIPY-GDP, fluorescence; 360,000 tested, 0.18% active; note: % is set by controls: 0 for no effect and ±100 for the full control effect; nearly all actives have a fitted effect of over 45% in size
USP1 inh: blocks the human USP1/UAF1 deubiquitinase complex; 390,000 tested, 0.23% active; recombinant USP1/UAF1, Ub-Rhodamine cleavage fluorescence; Potency, µM (highest dose often 57.1 µM), for inactives: top-dose activity change, negative = inhibition, actives largely listed as inhibitors; O94782; AID 743255; note: % is set by controls: 0 for no effect and ±100 for the full control effect; nearly all actives have a fitted effect of over 60% in size
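High-throughput fluorogenic screen: 1nM USP1/UAF1 complex, Ub-Rho substrate 150nM final, 50mM HEPES pH 7.8 with 0.5mM EDTA, 0.1 mg/ml BSA, 1mM TCEP and 0.01% Tween-20.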
EPAC1 antagonist: EPAC1 (human) antagonism; O95398; 360,000 tested, 0.14% active; Potency, µM (doses to about 115 µM), for inactives: at the top dose activity change, negative = inhibition, actives largely listed as inhibitors; EPAC1 GEF assay, Rap1b-BODIPY-GDP exchange fluorescence;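 note: plate controls were vehicle for no effect and positive control for full effect; nearly all actives have a fitted effect of over 50% in size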
BRCA1 expr act: increases BRCA1 expression; MCF7-BRCA1-FFLuc reporter, luminescence, 48 h; response scale: scaled: vehicle 0%, 10 µM genistein 100%; Potency, µM (doses to about 46.1 µM), without a hit: at the top dose activation, usual class: activators; 380,000 tested, 1.1% active; AID 624202; note: nearly all actives have a fitted effect of over 80% in size
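Reporter cells (MCF7, BRCA1 promoter-firefly luciferase) received library compounds across a concentration series for 48 h. End-point luminescence was measured and concentration-effect curves derived after normalization.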
Starred values were filed as active, the others as inactive; ? = inconclusive; · = not tested or not shown. An excerpt weighted towards active compounds, which were near 1.4% of everything screened. Calls come from the whole dose curve; as a rule, active = well fitted curve in the direction sought with a large enough effect; inconclusive = small, poorly fitted or top-dose-only effect, or another doubt; inactive = no such curve, though single readings can be large; an effect the other way counts as inactive or inconclusive. Potency is the fitted concentration of half-maximal effect.

SMILES | EPAC2 ag | EPAC1 ag | EPAC2 antag | USP1 inh | EPAC1 antagonist | BRCA1 expr act
COC(=O)c1ccc(OCC(O)CN2CCc3cc(OC)c(OC)cc3C2c2ccccc2)cc1 (stereo not given) | 9% | -7% | 10% | -12% | -15% | -80%
O=C(c1cc(-c2ccccc2)on1)N1CCCCCC1 | 5% | 1% | -2% | -5% | ? | 1.8µM*
O=C(/C=C/c1ccc(O)cc1)c1ccc(NC2=C(N3CCCCC3)C(=O)c3ccccc3C2=O)cc1 | -1% | -16% | -4% | 16µM* | -12% | -68%
C=C(C)CNC(=S)Nc1nc2c(cc1C(=O)OCC)CCCC2 | 6% | 6% | 2% | -13% | -4% | 7.1µM*
C/C(Cc1ccccc1)=N\NC(=O)c1ccccn1 | 4% | 14% | -4% | -5% | 11% | 2.2µM*
Cc1cc(C)cc(NC(=O)c2sc3nc(C)cc(C)c3c2N)c1 | -3% | 5% | 1% | -8% | 6% | 4µM*
CCOc1ccc(OCC)c(NC(=O)C2CCN(S(=O)(=O)c3ccc(Br)s3)CC2)c1 | · | · | · | -6% | · | ·
COc1ccccc1CNC(=O)Cc1ccc(OC)c(OC)c1 | -6% | 6% | 3% | -20% | 1% | -20%
Cc1ccc(-c2nc3cnccn3c2Nc2ccc(C(C)C)cc2)o1 | · | · | · | · | · | -7%
Cc1ccc(C(=O)c2c(C)oc3c2C(=O)C(=O)c2ccccc2-3)cc1 | -2% | 15% | 4% | 14µM* | -15% | -72%
Oc1c(Br)cc(Br)cc1C=Nc1ccc2c(c1)OCCO2 | 16% | 13% | 4% | ? | 7% | -31%
COCCCN1C(=O)C(CC(=O)NC2CCCCC2)CC(C(=O)N(C(C)C)C(C)C)=C1C (stereo not given) | -1% | 1% | 9% | · | -12% | 0%
COc1cc2c(NC3CCN(C(C)C)CC3)nc(N3CCCN(C)CC3)nc2cc1OCCCN(C)C | · | · | · | · | · | -11%
Cc1ccc(-c2nn(-c3ccccc3)cc2CO)o1 | 9% | 2% | -2% | -11% | 2% | 3.5µM*
COc1cccc(NC(=O)Nc2ccc3nsnc3c2)c1 | 14% | 13% | -5% | -18% | -7% | 7.1µM*
CC1=C(C(=O)N(C)C)CC(CC(=O)NCCc2ccccn2)C(=O)N1Cc1ccc(F)cc1 (stereo not given) | 12% | 8% | 6% | -3% | -20% | 1%
Cn1c(CNc2nc3ccccc3n2C)nc2ccccc21 | 5% | -1% | 6% | -26% | 2% | 10µM*
CCOC(=O)c1ccccc1N/C=C/C(=O)c1ccccc1 | -3% | 3% | -5% | ? | 0% | -14%
OCC[C@@H]1C[C@@H](O)[C@H](O)[C@@]2(OCCc3ccccc32)O1 | 7% | 6% | 2% | 5% | 0% | 9%
N#C/C(=C\c1ccc(C(=O)O)cc1)c1nc2sc3c(c2c(=O)[nH]1)CCCC3 | 56µM* | 32µM* | 158% | ? | 206% | 11%
CC1CCc2sc(C(=O)NC(C)C3CCCO3)cc2C1 (stereo not given) | -3% | -8% | 1% | -12% | -5% | ?
CCCCN1C(=O)/C(=C/C=C2\Oc3ccccc3N2CC)SC1=S | 32µM* | ? | 30% | ? | -14% | -2%
CC1CCCCC1NS(=O)(=O)CCNC(=O)c1ccc2c(c1)OCO2 (stereo not given) | -8% | -4% | 2% | -1% | -11% | -7%
CCCC(=O)c1cc2ccccc2oc1=O | 4% | -2% | 7% | -5% | -7% | -2%
Cc1occc1C(=O)NNC(=O)c1ccccc1C(=O)O | 1% | 2% | 3% | -4% | 5% | 10µM*
COc1ccccc1N=c1oc2cc(O)ccc2cc1C(=O)NCC1CCCO1 (stereo not given) | 2% | 4% | 11% | -26% | 17% | -13%
S=C(Nc1ccc(N2CCOCC2)cc1)Nc1ccc2nc(-c3ccco3)c(-c3ccco3)nc2c1 | 18% | 5% | 0% | 25µM* | ? | -11%
CS(=O)(=O)N1CCc2cc(C(=O)Nc3ccc(COCC(F)(F)F)cc3)ccc21 | -8% | -15% | -4% | -24% | -3% | -8%
COc1cc(/C=C/C(=O)OCC(=O)N2CCc3ccccc3C2)ccc1O | 1% | -7% | 6% | -13% | -16% | 1%
